Laboratory results published in the supplement of paper PMC10849652.
Of roughly 8,800 targets only a part is listed; those with a hit were picked by preference. About 0.5% of all pairs of compound and target were hits. Unmarked numbers belong to inactive results.

Columns and labels:
Experiment in all cases: log2 fold change, soluble protein after heating vs DMSO (PISA); higher = thermal stabilisation; K562 lysate, 10 uM; active = over 0.2 and 3.5 SD of the protein, either way, in both replicates (recomputed)
nilotinib = compound: Cc1cn(-c2cc(NC(=O)c3ccc(C)c(Nc4nccc(-c5cccnc5)n4)c3)cc(C(F)(F)F)c2)cn1 [nilotinib]
In short: (§1)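 Thermal stability, expressed as log-two fold change relative to solvent controls, is given from duplicates. Crude K562 extract in PBS pH 7.4 with 1 mM MgCl2, at 1 mg/mL protein, was treated with 10 μM compound for 30 min and heated in aliquots for 3 min across 48°C-58°C. After pooling, adjustment to 0.5% NP-40 at 4°C and centrifugation at 21,000xg for 90 min, supernatant protein was measured by TMTpro 16plex LC-MS/MS with channel sums equalised.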

[1] = compound: Cc1nc(Nc2n[nH]c3c2CN(C(=O)N[C@H](CN(C)C)c2ccccc2)C3(C)C)c2sccc2n1
In short: as §1

dasatinib = compound: Cc1nc(Nc2ncc(C(=O)Nc3c(C)cccc3Cl)s2)cc(N2CCN(CCO)CC2)n1 [dasatinib]
In short: as §1

[2] = compound: Cc1ncc(-c2ccnc(Nc3ccc(S(C)(=O)=O)cc3)n2)n1C(C)C
In short: as §1

[3] = compound: Cn1cc(-c2ccc3c(c2)CCN3C(=O)Cc2cccc(C(F)(F)F)c2)c2c(N)ncnc21
In short: as §1

quisinostat = compound: Cn1cc(CNCC2CCN(c3ncc(C(=O)NO)cn3)CC2)c2ccccc21 [quisinostat]
In short: as §1

tipifarnib = compound: Cn1cncc1[C@@](N)(c1ccc(Cl)cc1)c1ccc2c(c1)c(-c1cccc(Cl)c1)cc(=O)n2C [tipifarnib]
In short: as §1

[4] = compound: NC(=O)Nc1cc(-c2cccc(F)c2)sc1C(=O)N[C@H]1CCCNC1
In short: as §1

[5] = compound: NC(=O)c1cnc(N[C@@H]2CCCC[C@@H]2N)nc1Nc1cccc(-n2nccn2)c1
In short: as §1

[6] = compound: NC1(c2ccc(-c3nc4ccn5c(=O)[nH]nc5c4cc3-c3ccccc3)cc2)CCC1
In short: as §1

[7] = compound: NCC(=O)Nc1ccc(-n2nc(C(F)(F)F)cc2-c2ccc3c(ccc4ccccc43)c2)cc1
In short: as §1

vorinostat = compound: O=C(CCCCCCC(=O)Nc1ccccc1)NO [vorinostat]
In short: as §1

silmitasertib = compound: O=C(O)c1ccc2c(c1)nc(Nc1cccc(Cl)c1)c1ccncc12 [silmitasertib]
In short: as §1

[8] = compound: O=C1NC(=O)C(c2cnc3ccccn23)=C1c1cn2c3c(cc(F)cc13)CN(C(=O)N1CCCCC1)CC2
In short: as §1

entospletinib = compound: c1cn2cc(-c3ccc4cn[nH]c4c3)nc(Nc3ccc(N4CCOCC4)cc3)c2n1 [entospletinib]
In short: as §1

UniProt Q96R06, sequence (Q96R06 whole entry, looked up): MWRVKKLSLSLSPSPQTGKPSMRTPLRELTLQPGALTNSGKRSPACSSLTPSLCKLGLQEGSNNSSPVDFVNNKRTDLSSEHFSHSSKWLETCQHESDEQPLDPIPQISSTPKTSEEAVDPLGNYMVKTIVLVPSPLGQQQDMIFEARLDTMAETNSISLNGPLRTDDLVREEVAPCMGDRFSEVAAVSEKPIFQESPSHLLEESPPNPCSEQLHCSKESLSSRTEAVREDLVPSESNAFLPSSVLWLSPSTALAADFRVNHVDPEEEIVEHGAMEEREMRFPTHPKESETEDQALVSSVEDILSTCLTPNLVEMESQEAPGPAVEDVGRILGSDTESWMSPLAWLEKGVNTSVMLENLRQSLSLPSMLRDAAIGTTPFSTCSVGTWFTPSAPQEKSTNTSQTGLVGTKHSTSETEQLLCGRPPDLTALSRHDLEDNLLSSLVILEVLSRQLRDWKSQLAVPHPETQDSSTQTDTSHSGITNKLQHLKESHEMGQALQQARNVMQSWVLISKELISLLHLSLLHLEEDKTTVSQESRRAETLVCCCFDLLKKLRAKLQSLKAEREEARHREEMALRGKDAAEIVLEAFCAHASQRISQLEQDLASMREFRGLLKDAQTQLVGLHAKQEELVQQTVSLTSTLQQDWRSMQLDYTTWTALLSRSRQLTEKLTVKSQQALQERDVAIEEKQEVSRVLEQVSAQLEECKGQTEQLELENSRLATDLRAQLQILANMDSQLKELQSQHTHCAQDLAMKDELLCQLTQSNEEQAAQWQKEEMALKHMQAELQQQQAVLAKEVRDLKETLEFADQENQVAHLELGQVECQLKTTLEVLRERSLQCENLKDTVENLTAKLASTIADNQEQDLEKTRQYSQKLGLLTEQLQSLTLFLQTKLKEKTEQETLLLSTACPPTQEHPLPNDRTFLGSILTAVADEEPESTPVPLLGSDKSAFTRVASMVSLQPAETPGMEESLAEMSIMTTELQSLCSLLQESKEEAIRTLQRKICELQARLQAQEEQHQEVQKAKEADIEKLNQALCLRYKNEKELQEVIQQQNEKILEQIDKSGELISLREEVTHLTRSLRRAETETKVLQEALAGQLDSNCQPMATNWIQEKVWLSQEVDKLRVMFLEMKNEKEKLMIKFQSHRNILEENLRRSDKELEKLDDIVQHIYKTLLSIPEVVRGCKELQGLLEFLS
UniProt Q16637, sequence (Q16637 whole entry, looked up): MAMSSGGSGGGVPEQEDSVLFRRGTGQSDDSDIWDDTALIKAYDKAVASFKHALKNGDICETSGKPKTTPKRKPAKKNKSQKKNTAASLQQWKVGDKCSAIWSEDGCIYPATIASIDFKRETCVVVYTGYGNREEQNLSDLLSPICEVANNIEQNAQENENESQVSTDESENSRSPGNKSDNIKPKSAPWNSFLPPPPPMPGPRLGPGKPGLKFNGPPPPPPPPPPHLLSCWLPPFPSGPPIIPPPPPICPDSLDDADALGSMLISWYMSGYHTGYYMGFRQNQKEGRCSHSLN
UniProt O95347, sequence (O95347 whole entry, looked up): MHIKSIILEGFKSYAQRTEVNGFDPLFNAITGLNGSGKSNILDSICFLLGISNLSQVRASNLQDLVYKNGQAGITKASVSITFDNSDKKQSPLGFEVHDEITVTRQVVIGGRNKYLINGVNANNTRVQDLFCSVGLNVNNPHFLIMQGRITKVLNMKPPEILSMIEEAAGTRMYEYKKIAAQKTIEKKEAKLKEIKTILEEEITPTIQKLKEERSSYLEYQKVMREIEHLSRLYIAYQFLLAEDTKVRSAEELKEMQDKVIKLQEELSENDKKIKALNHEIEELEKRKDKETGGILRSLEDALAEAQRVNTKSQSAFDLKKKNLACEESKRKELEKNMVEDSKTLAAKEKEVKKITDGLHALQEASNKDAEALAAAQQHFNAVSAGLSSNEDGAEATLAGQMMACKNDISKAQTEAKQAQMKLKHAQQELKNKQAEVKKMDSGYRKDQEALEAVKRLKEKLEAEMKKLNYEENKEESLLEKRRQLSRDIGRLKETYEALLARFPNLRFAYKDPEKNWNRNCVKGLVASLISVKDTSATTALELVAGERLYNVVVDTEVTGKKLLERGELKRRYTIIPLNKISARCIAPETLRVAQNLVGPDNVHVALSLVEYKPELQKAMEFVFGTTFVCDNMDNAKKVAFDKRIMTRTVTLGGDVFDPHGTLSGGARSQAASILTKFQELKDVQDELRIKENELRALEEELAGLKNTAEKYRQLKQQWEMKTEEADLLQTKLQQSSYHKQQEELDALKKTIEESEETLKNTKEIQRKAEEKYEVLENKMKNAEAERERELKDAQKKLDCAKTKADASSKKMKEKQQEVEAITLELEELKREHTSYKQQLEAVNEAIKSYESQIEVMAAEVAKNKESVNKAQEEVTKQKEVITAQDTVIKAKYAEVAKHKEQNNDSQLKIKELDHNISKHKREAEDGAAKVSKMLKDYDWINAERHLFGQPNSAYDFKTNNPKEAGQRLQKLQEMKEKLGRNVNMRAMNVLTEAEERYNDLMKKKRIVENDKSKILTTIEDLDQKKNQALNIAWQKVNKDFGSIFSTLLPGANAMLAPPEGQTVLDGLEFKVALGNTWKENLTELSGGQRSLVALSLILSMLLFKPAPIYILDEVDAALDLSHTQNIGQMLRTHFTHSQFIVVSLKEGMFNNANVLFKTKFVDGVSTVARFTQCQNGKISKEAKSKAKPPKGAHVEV
UniProt Q8N1F8, sequence (Q8N1F8 whole entry, looked up): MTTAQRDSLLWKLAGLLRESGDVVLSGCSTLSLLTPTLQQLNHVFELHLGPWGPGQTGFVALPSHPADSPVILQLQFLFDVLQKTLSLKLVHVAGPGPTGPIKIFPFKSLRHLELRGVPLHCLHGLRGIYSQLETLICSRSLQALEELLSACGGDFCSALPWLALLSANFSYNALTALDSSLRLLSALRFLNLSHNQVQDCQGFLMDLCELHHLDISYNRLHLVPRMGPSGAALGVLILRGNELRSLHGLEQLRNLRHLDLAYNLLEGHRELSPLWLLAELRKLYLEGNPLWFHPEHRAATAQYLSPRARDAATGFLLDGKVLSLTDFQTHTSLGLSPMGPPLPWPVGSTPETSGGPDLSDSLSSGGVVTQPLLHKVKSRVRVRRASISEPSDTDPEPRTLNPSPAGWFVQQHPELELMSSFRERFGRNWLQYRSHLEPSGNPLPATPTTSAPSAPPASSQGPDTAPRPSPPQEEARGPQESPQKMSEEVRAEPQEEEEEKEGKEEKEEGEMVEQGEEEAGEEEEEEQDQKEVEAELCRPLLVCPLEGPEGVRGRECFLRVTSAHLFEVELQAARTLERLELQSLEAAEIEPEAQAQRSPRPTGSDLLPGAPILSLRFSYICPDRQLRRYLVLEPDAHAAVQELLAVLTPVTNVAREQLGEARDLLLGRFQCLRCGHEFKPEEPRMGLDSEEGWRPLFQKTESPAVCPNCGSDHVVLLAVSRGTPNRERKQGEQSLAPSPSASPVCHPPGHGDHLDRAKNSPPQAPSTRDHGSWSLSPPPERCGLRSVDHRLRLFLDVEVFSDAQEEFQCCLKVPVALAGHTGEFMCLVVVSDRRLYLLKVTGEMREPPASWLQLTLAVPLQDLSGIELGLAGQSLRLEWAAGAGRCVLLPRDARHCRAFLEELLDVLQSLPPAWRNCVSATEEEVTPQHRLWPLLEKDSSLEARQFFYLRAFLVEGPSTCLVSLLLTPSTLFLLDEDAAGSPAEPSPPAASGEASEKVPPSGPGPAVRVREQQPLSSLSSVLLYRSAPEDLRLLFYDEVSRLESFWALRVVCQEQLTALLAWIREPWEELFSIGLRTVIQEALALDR
UniProt Q7KZF4, sequence (Q7KZF4 whole entry, looked up): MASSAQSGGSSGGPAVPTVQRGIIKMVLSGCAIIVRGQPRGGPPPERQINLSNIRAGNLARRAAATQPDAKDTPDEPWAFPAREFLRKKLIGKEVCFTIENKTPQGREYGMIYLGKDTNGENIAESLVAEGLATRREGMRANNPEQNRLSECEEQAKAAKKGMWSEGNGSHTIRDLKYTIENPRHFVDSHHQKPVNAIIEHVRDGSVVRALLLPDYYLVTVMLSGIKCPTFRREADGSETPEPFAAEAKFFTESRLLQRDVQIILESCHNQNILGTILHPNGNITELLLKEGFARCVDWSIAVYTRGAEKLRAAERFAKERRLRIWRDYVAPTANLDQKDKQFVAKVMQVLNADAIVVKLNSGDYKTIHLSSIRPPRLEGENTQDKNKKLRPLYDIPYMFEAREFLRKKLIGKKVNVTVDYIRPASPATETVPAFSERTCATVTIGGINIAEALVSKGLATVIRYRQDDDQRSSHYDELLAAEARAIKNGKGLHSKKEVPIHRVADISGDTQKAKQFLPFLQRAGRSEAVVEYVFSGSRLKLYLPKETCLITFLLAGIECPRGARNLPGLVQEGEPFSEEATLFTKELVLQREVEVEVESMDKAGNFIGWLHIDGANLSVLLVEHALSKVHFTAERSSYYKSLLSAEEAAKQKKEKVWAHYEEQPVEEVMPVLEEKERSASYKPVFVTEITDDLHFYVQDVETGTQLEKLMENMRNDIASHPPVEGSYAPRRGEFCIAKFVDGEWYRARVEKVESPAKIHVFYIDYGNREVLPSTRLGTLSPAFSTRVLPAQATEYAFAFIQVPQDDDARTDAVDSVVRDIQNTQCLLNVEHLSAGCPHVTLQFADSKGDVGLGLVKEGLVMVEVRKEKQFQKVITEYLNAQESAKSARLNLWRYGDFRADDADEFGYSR
UniProt Q96DI7, sequence (Q96DI7 whole entry, looked up): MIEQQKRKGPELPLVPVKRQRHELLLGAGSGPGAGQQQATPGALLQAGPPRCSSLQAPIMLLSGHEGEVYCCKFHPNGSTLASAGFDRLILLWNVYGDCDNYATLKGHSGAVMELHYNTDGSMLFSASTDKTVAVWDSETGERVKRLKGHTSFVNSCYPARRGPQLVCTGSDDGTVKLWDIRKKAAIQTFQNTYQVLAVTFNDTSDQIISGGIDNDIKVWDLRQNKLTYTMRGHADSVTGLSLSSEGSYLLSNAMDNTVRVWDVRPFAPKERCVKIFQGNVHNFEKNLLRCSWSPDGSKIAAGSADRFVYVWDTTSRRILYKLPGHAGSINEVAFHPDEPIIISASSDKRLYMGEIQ

Target	log2 fold change (nilotinib)	log2 fold change [1]	log2 fold change (dasatinib)	log2 fold change [2]	log2 fold change [3]	log2 fold change (quisinostat)	log2 fold change (tipifarnib)	log2 fold change [4]	log2 fold change [5]	log2 fold change [6]	log2 fold change [7]	log2 fold change (vorinostat)	log2 fold change (silmitasertib)	log2 fold change [8]	log2 fold change (entospletinib)
SND1 (UniProt Q7KZF4)	-0.008	-0.011	-0.028	-0.024	0.038	-0.033	-0.003	0.05	-0.007	-0.017	0.001	-0.414 (active)	0.048	0.013	0.013
SMC2 (UniProt O95347)	-0.017	-0.005	-0.036	0.007	0.025	-0.023	0.024	0.034	0.017	-0.003	0.014	-0.308 (active)	0.016	-0.01	0.009
STK11IP (UniProt Q8N1F8)	0.065	0.001	-0.053	-0.045	-0.016	-0.029	-0.033	-0.012	-0.014	0.037	-0.017	-0.254 (active)	0.025	0.008	0.024
SMN1 (UniProt Q16637)	0.012	0.019	-0.005	-0.023	0.05	-0.146	0	-0.001	0.047	0	-0.014	-0.278 (active)	0.035	0.052	-0.024
SPAG5 (UniProt Q96R06)	0.026	-0.013	-0.006	0.001	0.02	-0.051	-0.045	0.001	0.004	-0.008	0.038	-0.298 (active)	0.042	-0.007	0.008
SLC25A32 (UniProt Q9H2D1)	0.007	0.033	0.011	0.043	-0.055	-0.015	0.016	0.023	-0.029	-0.026	0.053	0.23	-0.008	0.046	0.033
SH3GL1 (UniProt Q99961)	-0.01	0.029	-0.024	0.01	-0.009	-0.046	0.015	0.004	0.006	0.033	-0.012	-0.245 (active)	0	0.009	-0.004
SSNA1 (UniProt O43805)	-0.038	0.057	-0.004	-0.004	-0.079	0.081	0.007	-0.039	0.006	0.019	-0.036	-0.34 (active)	0	-0.023	-0.065
SPHK1 isoform 2 (UniProt Q9NYA1)	0.03	-0.034	-0.007	-0.071	0.025	0.084	-0.058	-0.028	-0.005	0.052	0.091	-0.408	0.089	-0.167	0.032
SNRNP40 (UniProt Q96DI7)	0.018	0.03	-0.007	0.019	-0.004	-0.027	0.012	0.013	-0.012	0.002	0.01	0.233	-0.012	0.022	0.03
